Sampled rows, rich in hits. Any-hit rate of the full collection: about 3.6%.
GCN5L2 inh: qHTS Assay for Inhibitors of GCN5L2; Histone acetyltransferase KAT2A (Homo sapiens), Q92830; GCN5L2 HAT assay, ThioGlo1 CoA-SH fluorescence; Potency, µM (titrated, usually from 58.9 µM), actives largely listed as inhibitors; 390,000 tested, 0.21% active
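Fluorescence readout, Ex340nm/Em540nm: ThioGlo1 (50uM final) reacts with free CoA thiol released as 20nM GCN5L2 acetylates H3(1-25) peptide (75uM) using acetyl-CoA (70uM). Compound and enzyme sat 15 min beforehand; 20 min room-temperature reaction.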
Rango-impB inh: qHTS Assay for Inhibitors of Rango (Ran-regulated importin-beta cargo) - Importin beta complex formation. Rango CFP/YFP FRET sensor + importin beta, 45 min. Potency, µM (series often up to 92.2 µM). 340,000 tested, 0.031% active; calls by dose curve; note: nearly all actives have a fitted effect of over 15% in size
Target sequence (Q14974 whole entry, looked up): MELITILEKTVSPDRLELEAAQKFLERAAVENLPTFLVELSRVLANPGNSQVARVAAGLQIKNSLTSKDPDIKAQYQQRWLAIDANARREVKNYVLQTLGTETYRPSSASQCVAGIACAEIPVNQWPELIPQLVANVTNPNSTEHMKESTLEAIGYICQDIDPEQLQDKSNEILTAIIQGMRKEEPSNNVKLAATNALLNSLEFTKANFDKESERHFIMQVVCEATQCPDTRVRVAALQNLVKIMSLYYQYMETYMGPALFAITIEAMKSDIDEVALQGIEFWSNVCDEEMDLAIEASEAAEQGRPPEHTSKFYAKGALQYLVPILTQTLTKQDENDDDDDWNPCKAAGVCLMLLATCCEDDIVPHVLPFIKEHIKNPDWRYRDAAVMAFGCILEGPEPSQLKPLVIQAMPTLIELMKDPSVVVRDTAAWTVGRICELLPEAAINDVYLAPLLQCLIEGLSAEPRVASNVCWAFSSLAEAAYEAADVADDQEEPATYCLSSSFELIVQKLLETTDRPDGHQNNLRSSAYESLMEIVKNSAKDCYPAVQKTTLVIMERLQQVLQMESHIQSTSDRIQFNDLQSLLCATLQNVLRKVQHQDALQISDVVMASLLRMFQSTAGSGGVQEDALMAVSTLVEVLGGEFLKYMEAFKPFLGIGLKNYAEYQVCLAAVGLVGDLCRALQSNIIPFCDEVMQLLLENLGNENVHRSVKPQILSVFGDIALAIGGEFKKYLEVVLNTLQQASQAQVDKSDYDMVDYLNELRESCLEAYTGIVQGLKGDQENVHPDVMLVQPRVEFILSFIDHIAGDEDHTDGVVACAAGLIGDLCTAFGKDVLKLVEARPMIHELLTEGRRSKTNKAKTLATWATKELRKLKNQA
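FRET biosensor (snurportin 1 IBB flanked by EYFP and cerulean), 50 nM, with compound 5 min, then 0.125 microM importin beta in PBS, 1 mM DTT, 0.02% Tween-20, 0.1% BSA. CFP/YFP ratio read after 45 min at room temperature; pre-read flags interference.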
PLK1 PBD block: qHTS for Inhibitors of PLK1-PDB (polo-like kinase 1 - polo-box domain): Primary Screen | Serine/threonine-protein kinase PLK1 (Homo sapiens), P53350 | Plk1 PBD binding of FITC phosphopeptide, fluorescence polarization | Potency, µM, usual class: inhibitors | 360,000 tested, 2.8% active; note: series mostly up to about 57 µM; nearly all actives have a fitted effect of over 65% in size
Rango dissoc inh: qHTS Assay for Inhibitors of RanGTP induced Rango (Ran-regulated importin-beta cargo) - Importin beta complex dissociation; 340,000 tested, 0.071% active; Biochemical FRET Rango-importin beta, RanGTP-induced dissociation; AID 540253, 2011; Snurportin-1 (Homo sapiens) + GTP-binding nuclear protein Ran (Homo sapiens) + Importin …; Potency, µM (doses to about 46.1 µM); calls by dose curve; note: nearly all actives have a fitted effect of over 45% in size
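Two FRET readings bracket the reaction: one 5 min after compound meets Rango–importin beta, another 45 min after RanGTP-RCC1 (0.6 uM Ran, 0.2 uM RCC1, 2 mM GTP) is added. Only the second defines inhibition.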
PI5P4Ka inh: qHTS for Inhibitors of phosphatidylinositol 5-phosphate 4-kinase (PI5P4K); PI5P4Kalpha enzyme, ADP-Glo luminescence, 60 min; stronger effect = lower value; max response, %; 330,000 tested, 1.2% active; AID 652105, 2013; active = max response of -50% or lower; inconclusive = between -30% and -50%; inactive = -30% or higher; note: value at the top dose of about 77 µM
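PI5P4Kalpha ADP-Glo assay; 5 microM ATP final; 60 min RT reaction; HEPES pH 7.4/EGTA/CHAPS, 5% DMSO; controls lacking substrate or enzyme; luminescent end-point.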
VDR inhibitor: Inhibitors of the vitamin D receptor (VDR): qHTS; VDR-SRC2-3 peptide fluorescence polarization, 2 h; Potency, µM, most hits filed as inhibitors; 400,000 tested, 0.93% active; AID 504847, 2011
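Two reagent solutions held at 4 deg C in the dark were dispensed, compounds pinned at 23 nl, and the mixture incubated 2 h at room temperature. Read-out: fluorescence polarization of VDR–SRC2-3 peptide binding.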
Each line names hits and unclear results; the compound was inactive in the other large screens. Unless noted, calls come from the whole dose curve; as a rule, active = well fitted curve in the direction sought with a large enough effect; inconclusive = small, poorly fitted or top-dose-only effect, or another doubt; inactive = no such curve, though single readings can be large; an effect the other way counts as inactive or inconclusive.

O=[N+]([O-])c1c(Nc2ccc(O)cc2)cc(N2CCOCC2)c2nonc12	none
Nc1ncc(N=Nc2cc(C(=O)O)ccc2Cl)s1	PLK1 PBD block inconclusive, PI5P4Ka inh -54, VDR inhibitor inconclusive
CCOC(=O)c1cc(-c2ccccc2)n(CC(=O)Nc2ccccc2OCC)c1C	none (no result: Rango-impB inh, PLK1 PBD block, Rango dissoc inh, PI5P4Ka inh)
COCCNS(=O)(=O)c1ccc(C2CNC(=O)C2)cc1 (stereo unspecified)	none
CC1(C)CN=c2s/c(=C\c3ccc(Cl)cc3)c(=O)n2C1	PLK1 PBD block 4.7µM
Cc1ccc(S(=O)(=O)N(C(=O)c2ccncc2)c2ccc(OC(=O)c3ccncc3)c3ccccc23)c(C)c1	PLK1 PBD block 13µM
CCCCN1C(=O)/C(=C(/C#N)C(=O)N2CCCC2)c2ccccc21	VDR inhibitor 44.7µM
O=C(Nc1ccc2nc3n(c(=O)c2c1)CCCC3)c1cccnc1Cl	PLK1 PBD block 19µM, VDR inhibitor inconclusive (no result: GCN5L2 inh)
Cc1cc(-c2nn3c(-c4ccccc4)nnc3s2)c2ccccc2n1	PLK1 PBD block 12µM, VDR inhibitor inconclusive (no result: PI5P4Ka inh)
CCCn1c(SCC(=O)Nc2nnc(C)s2)nnc1-c1ccoc1C	PLK1 PBD block 27µM, VDR inhibitor inconclusive
COc1cccc(NC(=O)CSc2nc(=O)n(Cc3cccnc3)c3c2CCC3)c1	none (no result: Rango-impB inh, PLK1 PBD block, Rango dissoc inh, PI5P4Ka inh)
CC(=O)O/N=C1\C(=O)N(Cc2ccc(C)cc2)c2ccccc21	PLK1 PBD block inconclusive, VDR inhibitor inconclusive
CCOC(=O)C(NC(=O)CC)(Nc1ccc(S(=O)(=O)Nc2cc(C)on2)cc1)C(F)(F)F (stereo unspecified)	none
O=C1C=C(c2c(O)ccc3ccccc23)c2ccccc2C1=O	PLK1 PBD block 7.5µM, PI5P4Ka inh inconclusive, VDR inhibitor inconclusive (no result: GCN5L2 inh)
CCCCCC(=O)Nc1cccc(C2=NOC3(C2)C[C@@H](C(N)=O)N(C(=O)c2cc([N+](=O)[O-])cc([N+](=O)[O-])c2C)C3)c1 (stereo partly specified)	none
Oc1[nH]c(=S)sc1/C=C1\C(c2ccccc2)=Nc2ccccc21	Rango-impB inh inconclusive, Rango dissoc inh inconclusive, PI5P4Ka inh -74
CCOC(=O)C1=C(CSc2nc3c(cc2C#N)CCC3)OC(N)=C(C#N)C1c1ccccc1 (stereo unspecified)	Rango-impB inh inconclusive, PLK1 PBD block 17µM, Rango dissoc inh inconclusive (no result: PI5P4Ka inh)
O=C(OCc1nc2scc(-c3ccccc3)c2c(=O)[nH]1)c1ccco1	none
C=CCOC(=O)N[C@H](/C(C(=O)OC)=C(\C)NCc1ccccc1)c1cccc(C(F)(F)F)c1	none (no result: GCN5L2 inh, Rango-impB inh, PLK1 PBD block, Rango dissoc inh, PI5P4Ka inh)
CCC(=O)Nc1cccc(C(=O)/C=C/c2ccc(F)cc2)c1	VDR inhibitor inconclusive
COc1ccc(CNC(=O)c2ccc(CNS(=O)(=O)c3ccc(F)cc3)cc2)cc1	none (no result: Rango-impB inh, PLK1 PBD block, Rango dissoc inh, PI5P4Ka inh)
CC(C)CN1C(=O)c2ccc(C(=O)Nc3ccccc3C(=O)O)cc2C1=O	PLK1 PBD block 24µM, PI5P4Ka inh -64, VDR inhibitor inconclusive
CS(=O)(=O)Nc1cccc(-c2ccc3ncnc(NCCN4CCOCC4)c3c2)c1	none (no result: Rango-impB inh, PLK1 PBD block, Rango dissoc inh, PI5P4Ka inh)
S=c1nc(C2CCCCC2)[nH]c2ccccc12	none
COc1ccc(S(=O)(=O)CCC(=O)N2CCN(c3ccc([N+](=O)[O-])cc3)CC2)cc1	none
